From PubChem BioAssay (NCI)
This is part of a sample that, as a whole, favours compounds with a hit. Of some 83,000 tested, about 20% had one in any assay.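 Activity criterion: percent growth below 10, measured after cells in 96-well plates were exposed to a single compound concentration for 48 hours.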 Values without a mark were called inactive. Active and inactive are the calls of the source.

Key:
Assay in all cases: NCI-60 one-dose screen, 48 h (100 = growth as untreated, 0 = no growth, -100 = all killed)
Details in all cases: 10 µM unless noted
T-47D breast = test system: T-47D breast
BT-549 breast = test system: BT-549 breast
MDA-MB-435 melanoma = test system: MDA-MB-435 melanoma
SW-620 colon = test system: SW-620 colon
MCF7 breast = test system: MCF7 breast
HCT-116 colon = test system: HCT-116 colon
HCC-2998 colon = test system: HCC-2998 colon
KM12 colon = test system: KM12 colon

| SMILES | growth (T-47D breast) | growth (BT-549 breast) | growth (MDA-MB-435 melanoma) | growth (SW-620 colon) | growth (MCF7 breast) | growth (HCT-116 colon) | growth (HCC-2998 colon) | growth (KM12 colon) |
| --- | --- | --- | --- | --- | --- | --- | --- | --- |
| COC1=C(C)C(=O)c2c(c(CCCl)c3n2CCC3O)C1=O (stereo unspecified) | 81.2% | -30.4% (active) | -72.7% (active) | 8.6% (active) | -14.2% (active) | 9.41% (active) | -39.1% (active) | 0.859% (active) |
| O=[N+]([O-])c1ccccc1NCSc1ccc(Cl)cc1 | 93.3% | 69.2% | 93.8% | 101% | 91.9% | 83.8% | 84.3% | 79.2% |
| O=C(N/N=C/[C@@H](O)[C@H](O)[C@H](O)CO)c1ccc(NC(=O)c2cccnc2)cc1 | 96.1% | 99% | 104% | 98.9% | 92.6% | 103% | 117% | 102% |
| CCN(CC)c1ccc(C2=NN(C(C)=O)C(c3cc(OC)c(OC)c(OC)c3)C2)cc1 (stereo unspecified) | 47.2% | -36.3% (active) | -53% (active) | 22.3% | 27% | 6.95% (active) | -6.47% (active) | -17% (active) |
| O=[N+]([O-])c1ccc(Oc2nc(Nc3ccc(O[C@H]4CO[C@H]5[C@@H]4OC[C@@H]5O)c(Cl)c3)ncc2F)c(Cl)c1 | 11.9% | 31.8% | 10.9% | 35.7% | 21.2% | 25% | 69.3% | 11.2% |
| Cc1ccc(/C=C(\C#N)n2nc3cccc(F)c3n2)cc1 | 74% | 102% | 51.1% | 94.3% | 54.1% | 70.7% | 105% | 68.2% |
| Cc1cc(O)c(C2=NN(c3ccc(S(N)(=O)=O)cc3)C(/C=C/c3ccccc3)C2)cc1Cl (stereo unspecified) | 25.7% | 52.4% | 47.4% | 51.9% | 33.8% | 10.6% | 50.5% | 57.6% |
| COc1ccc(C2=Nn3c(nnc3-c3cc(Cl)cc(Cl)c3Cl)SC2)cc1 | 68.6% | -31.2% (active) | -46.7% (active) | 20.2% | 7.11% (active) | -27% (active) | -57.9% (active) | 6.48% (active) |
| c1ccc(-c2nc3sc(-c4ccccc4)cn3n2)cc1 | 36.7% | 99.9% | 99.2% | 94.9% | 38.3% | 88.9% | 104% | 81.1% |
| CCCCOc1ccc(/C=N/NC(N)=S)cc1 | 23.8% | 73.6% | 85.5% | 73.3% | 61.7% | 67.8% | 79.7% | 69.2% |
| COC(=O)CCC/C=C\C[C@H]1C=CC(=O)/C1=C/C[C@@H](O)CCc1cccc(C(F)(F)F)c1 | 9.77% (active) | -11.4% (active) | -82.2% (active) | -40% (active) | 6.5% (active) | -89% (active) | -89.6% (active) | -51.9% (active) |
| COc1ccc(S(=O)(=O)n2c3ccccc3n3ncc(-c4nnc(C)o4)c23)cc1 | 41.8% | 49.5% | -21.9% (active) | 27% | 18.9% | 18.4% | 17.1% | 29.8% |
| CCCCCCNC(=O)Oc1ccc(/C(=C(\C)c2ccc(Cl)cc2)c2ccc(OCCCN(C)C)cc2)cc1 | 61.1% | 90.6% | 72.4% | 87.9% | 25.2% | 36.9% | 82.3% | 59.6% |
| CCCCn1c(=O)c(-c2cc(-c3ccc(Cl)cc3)nc(-c3ccc(Cl)cc3)c2)cc2cc(Cl)ccc21 | 103% | 106% | 103% | 99.7% | 98.4% | 106% | 102% | 102% |
| CS(=O)(=O)N(c1cc(-c2ccc3ncnc(Nc4ccc(F)c(Cl)c4)c3c2)cnc1Cl)S(C)(=O)=O | -11% (active) | 22% | 43.8% | 46.3% | 12% | 45.1% | 45.1% | 67.1% |
| [O-][n+]1c2ccccc2[n+]([O-])c2c3ccccc3[nH]c21 | 2.23% (active) | 81.3% | 110% | 45.4% | 19.4% | 10.3% | 69.2% | 90.1% |

| SMILES | growth (T-47D breast) | growth (BT-549 breast) | growth (MDA-MB-435 melanoma) | growth (SW-620 colon) | growth (MCF7 breast) | growth (HCT-116 colon) | growth (HCC-2998 colon) | growth (KM12 colon) |
| --- | --- | --- | --- | --- | --- | --- | --- | --- |
| CCN(CC)S(=O)(=O)c1ccc(NC(=O)CSc2nnc(C)n2-c2ccccc2)cc1 | 106% | 117% | 99.2% | 105% | 113% | 102% | 109% | 104% |
| CCC(C)(c1cc(C(C)(C)C)c(O)c(C(C)(C)C)c1)c1cc(C(C)(C)C)c(O)c(C(C)(C)C)c1 | 84.2% | 104% | 105% | 102% | 92.5% | 99.2% | 110% | 100% |
| O=C1c2cccc3cccc(c23)C(=O)N1Nc1nc(NC2CCCCC2)nc(N2CCOCC2)n1 | 88.4% | 110% | 103% | 98.1% | 89.3% | 93.6% | 111% | 98.9% |
| O=C(CSc1nc2ccccc2[nH]1)Nc1cccc(Cl)c1 | 83.4% | 103% | 102% | 95.7% | 102% | -54.9% (active) | 103% | 99.5% |
| COc1ccc(-c2[nH]ncc2-c2cc3c(c(OC)c2)OCC(=O)N3)cc1 | 27.2% | 38.4% | -56.6% (active) | 12.6% | 15.6% | 13% | 35.2% | 23.1% |
| CC(C)n1cnc2c(Nc3cccc(Cl)c3)nc(N[C@H]3CCCC[C@@H]3N)nc21 | 64.8% | 63% | 47.5% | 55.5% | 40.9% | 28.1% | 23.4% | 13.5% |
| COc1ccc(OC)c(/C=C/C(=O)N/N=C/c2ccc(Cl)cc2)c1 | 29.5% | 63.5% | -32.4% (active) | 19.9% | 8.93% (active) | 5.72% (active) | 2.34% (active) | 18% |
| Cc1ccc(C(=O)N/N=C/c2cccc([N+](=O)[O-])c2)cn1 | 93.1% | 122% | 100% | 103% | 101% | 105% | 107% | 107% |
| O=C(/C=C/c1ccc([N+](=O)[O-])o1)NNC(=O)c1cc2ccccc2cc1O | 2.44% (active) | -4.88% (active) | -13.3% (active) | -5.85% (active) | 32.9% | -100% (active) | -18.4% (active) | 11.6% |
| O=C(CCOCCNC(=O)COc1ccc2c(c1)OCC(c1ccc(F)cc1)C2=O)NCCCC(O)(P(=O)(O)O)P(=O)(O)O (stereo unspecified) | 101% | 105% | 102% | 101% | 89% | 101% | 98% | 100% |
| CC(=O)CC[C@H]1C(=O)N[C@@H](C(C)C)C(=O)N[C@@H](Cc2cc(O)cc(F)c2)C(=O)N2CCC[C@H](N2)C(=O)O[C@H](/C(C)=C/C=C/C(=O)OC(C)(C)C)C/C=C/C=C/[C@H](O)[C@H](C)[C@H]1O | 55% | 39.6% | 43% | 25.4% | 48.2% | 26.6% | 51.8% | 34.1% |
| O=C(N=c1oc2ccccc2cc1-c1cc2ccccc2[nH]1)Nc1ccc(Cl)cc1 | 91.1% | 90.7% | 104% | 95.5% | 83.5% | 89.2% | 99.7% | 99.2% |
| Oc1c(I)cc(I)cc1CNCCCN(Cc1ccccn1)Cc1ccccn1 | -57% (active) | -73.2% (active) | -90.7% (active) | -61.9% (active) | -56.3% (active) | -87% (active) | -82.5% (active) | -85.1% (active) |
| Cc1ccc(S(=O)(=O)N/N=C/C2(c3ccccc3)CC2)cc1 | 101% | 102% | 104% | 97.1% | 88.6% | 98.7% | 111% | 107% |
| Cc1cccc2c(=O)c3c(sc12)c(NCc1ccccc1)nc1ccccc13 | 48.4% | 101% | 109% | 95.5% | 27.2% | 77% | 90.3% | 84.5% |
| C[C@]12CC[C@@H]3c4cc(OC(F)F)c(OS(N)(=O)=O)cc4CC[C@H]3[C@@H]1CC[C@@H]2OS(N)(=O)=O | 43.4% | 62.7% | 42.8% | 22% | 20.2% | 20.3% | 74.1% | 35.6% |
